Active and inactive are the calls of the source. Unless noted, no rule for the calls is given here.
Tests used:
[1] = tested on: Wnt5a (protein binding on small-molecule microarray); test: small molecules binding Wnt5a protein – biophysical, small-molecule microarray, 635/667 nm fluorescence, primary screen (AID 1142); details: 635 nm fluorescence, higher = more signal;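 also: fluorescence read at 667 nm with signal to noise per printed feature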
[2] = ATP-based viability of Huh7 replicon cells – cell-based, CellTiter-Glo luminescence, basal, 48 h, cytotoxicity control for HCV replication inhibitor project, primary screen (AID 1143); details: higher = more signal, called active from +8 up or from −8 down;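 also: Huh7 hepatoma cells carrying a hepatitis C replication reporter with no stimulus; test concentration not given here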
[3] = Pseudomonas biofilm growth suppression – PAO1 strain, BacTiter-Glo luminescence, LB-PBS, primary screen (AID 1144); details: P. aeruginosa PAO1 biofilm, 12 h, higher = more signal
[4] = basal CRE-LacZ reporter activity in PC12 – cell-based, unstimulated, primary screen (AID 1145); details: no forskolin, luminescence, 4.5 h, higher = more signal, called active from +8 up or from −8 down
[5] = forskolin-driven CRE-LacZ activity in PC12 – cell-based, CRE-LacZ reporter, forskolin-stimulated, primary screen (AID 1146); details: luminescence, 4.5 h, higher = more signal, called active from +8 up or from −8 down;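 also: PC12 cells with 6xCRE LacZ reporter stimulated by forskolin 10 µM; beta-galactosidase reporter signal reflecting CREB driven transcription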
[6] = target: Streptavidin (Streptomyces avidinii) (UniProt P22629); test: compounds binding control protein streptavidin – biophysical, small-molecule microarray, 635/667 nm fluorescence, artefact control for SMM compound annotation, primary screen (AID 1147); details: higher = more signal;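 also: signal reflects streptavidin binding to arrayed compounds as a control protein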
Sequence of Streptavidin (Streptomyces avidinii) (P22629 whole entry, looked up): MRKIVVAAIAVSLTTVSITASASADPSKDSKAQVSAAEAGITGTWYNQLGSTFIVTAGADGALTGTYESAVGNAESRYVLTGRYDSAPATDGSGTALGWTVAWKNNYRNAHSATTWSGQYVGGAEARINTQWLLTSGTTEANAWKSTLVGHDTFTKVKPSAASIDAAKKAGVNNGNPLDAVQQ

[7] = probe aInhba binding on compound microarray – biochemical, small-molecule microarray, 635/667 nm fluorescence, primary screen (AID 1148); details: higher = more signal;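 also: score merges 667nm spot fluorescence with signal-to-noise for antibody binding to printed compounds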
[8] = target: Torsin-1A (Homo sapiens) (UniProt O14656); test: TOR1A wild-type binding on microarray – cell lysate, small-molecule microarray, lysate, 635/667 nm, primary screen (AID 1149); details: COS7 hTOR1A-WT lysate, 635 nm fluorescence, higher = more signal
Sequence of Torsin-1A (Homo sapiens) (O14656 whole entry, looked up): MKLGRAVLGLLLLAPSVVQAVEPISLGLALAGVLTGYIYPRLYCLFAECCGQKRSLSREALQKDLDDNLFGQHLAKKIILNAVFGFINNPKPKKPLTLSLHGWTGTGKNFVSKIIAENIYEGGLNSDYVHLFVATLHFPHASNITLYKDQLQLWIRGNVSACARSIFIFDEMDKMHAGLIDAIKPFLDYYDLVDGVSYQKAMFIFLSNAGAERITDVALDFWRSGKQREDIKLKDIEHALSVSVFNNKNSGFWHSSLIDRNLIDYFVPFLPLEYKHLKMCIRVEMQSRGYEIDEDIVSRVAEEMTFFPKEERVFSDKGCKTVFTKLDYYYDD

[9] = target: Torsin-1A (Homo sapiens) (UniProt O14656); test: torsin A mutant lysate binding on microarrays – cell lysate, small-molecule microarray, COS7 lysate, 635/667 nm fluorescence, primary screen (AID 1150); details: COS7 hTOR1A mutant lysate, 635 nm fluorescence, higher = more signal;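 also: score pools 667 nm emission and signal to noise measuring lysate protein binding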
[10] = tested on: Sonic hedgehog protein (Shh); test: Sonic hedgehog microarray binding compounds – biochemical, small-molecule microarray, 635/667 nm fluorescence, primary screen (AID 1151); details: 635 nm fluorescence, higher = more signal;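 also: Shh protein binding to compounds spotted on small-molecule microarray slides; score combines spot fluorescence intensity with signal-to-noise across triplicate slides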
[11] = optical density shifts of acrAB sulA E. coli – strain DRC41, OD650, 48 h, E. coli filamentation inducer project, primary screen (AID 1152); details: higher = more signal, called active from +8 up or from −8 down;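 also: E. coli MC1000 strain DRC41 lacking acrAB efflux pump and sulA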
[12] = probe aLefty1 binding on compound microarray – biochemical, small-molecule microarray, 635/667 nm fluorescence, primary screen (AID 1153); details: higher = more signal;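 also: score merges spot fluorescence with signal-to-noise ratio from the scanned slide images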
[13] = plasmodial surface anion channel blockers, osmotic lysis – cell-based, P. falciparum Indochina, OD700, 1 h, primary screen (AID 1154); details: P. falciparum Indochina infected RBC osmotic lysis, higher = more signal, called active from +8 up or from −8 down
[14] = plasmodial surface anion channel blockers, osmotic lysis – cell-based, P. falciparum Indochina, OD700, 2 h, primary screen (AID 1155);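 also: lysis reports solute entry through the parasite surface anion channel PSAC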; details: P. falciparum Indochina infected erythrocytes, higher = more signal, called active from +8 up or from −8 down
[15] = changes in parasitized red cell lysis, either direction – P. falciparum Indochina, OD700, 3 h, PSAC antagonist project, primary screen (AID 1156); details: P. falciparum-infected erythrocytes, osmotic lysis, higher = more signal, called active from +8 up or from −8 down
[16] = plasmodial surface anion channel blockers, osmotic lysis – cell-based, P. falciparum Indochina, OD700, 18 h, primary screen (AID 1157); details: P. falciparum Indochina infected erythrocytes, osmotic lysis OD700, 18 h; higher = more signal, called active from +8 up or from −8 down
[17] = S6 kinase pathway phospho-S6 level changes – cell-based, A549, cytoblot, luminescence, serum-stimulated, primary screen (AID 1158); details: 5 h, higher = more signal;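 also: serum-stimulated A549 lung adenocarcinoma cells; signal is phosphorylated S6 detected by cytoblot immunostaining with HRP secondary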
[18] = target: NADPH oxidase 2 (Homo sapiens) (UniProt P04839); test: compounds shifting NOX2 Amplex Red fluorescence – cell-based, HEK293-NOX2, PMA-stimulated, NOX inhibitor project, primary screen (AID 1159); details: 45 min, higher = more signal, called active from +8 up or from −8 down; also: test concentration not given here
Sequence of NADPH oxidase 2 (Homo sapiens) (P04839 whole entry, looked up): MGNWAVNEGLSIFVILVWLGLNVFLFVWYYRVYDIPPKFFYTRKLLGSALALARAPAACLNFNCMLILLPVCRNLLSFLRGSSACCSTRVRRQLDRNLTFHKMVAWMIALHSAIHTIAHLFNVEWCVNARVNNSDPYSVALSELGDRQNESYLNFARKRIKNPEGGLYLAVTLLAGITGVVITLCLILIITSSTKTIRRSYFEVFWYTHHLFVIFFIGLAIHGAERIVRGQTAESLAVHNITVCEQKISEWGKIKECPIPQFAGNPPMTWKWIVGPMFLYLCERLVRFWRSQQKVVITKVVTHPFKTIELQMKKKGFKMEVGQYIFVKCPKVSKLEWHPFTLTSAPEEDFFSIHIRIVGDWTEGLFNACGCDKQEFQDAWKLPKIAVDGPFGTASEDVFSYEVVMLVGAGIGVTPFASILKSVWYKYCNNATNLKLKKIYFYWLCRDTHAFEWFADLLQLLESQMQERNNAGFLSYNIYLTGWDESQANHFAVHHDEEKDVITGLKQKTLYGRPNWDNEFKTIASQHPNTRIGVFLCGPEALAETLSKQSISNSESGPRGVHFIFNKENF

[19] = target: NADPH oxidase 4 (Homo sapiens) (UniProt Q9NPH5); test: compounds shifting NOX4 Amplex Red fluorescence – cell-based, HEK293-NOX4, tetracycline-induced, NOX inhibitor project, primary screen (AID 1160); details: HEK293-NOX4, Amplex Red H2O2 fluorescence, 45 min; higher = more signal, called active from +8 up or from −8 down
Sequence of NADPH oxidase 4 (Homo sapiens) (Q9NPH5 whole entry, looked up): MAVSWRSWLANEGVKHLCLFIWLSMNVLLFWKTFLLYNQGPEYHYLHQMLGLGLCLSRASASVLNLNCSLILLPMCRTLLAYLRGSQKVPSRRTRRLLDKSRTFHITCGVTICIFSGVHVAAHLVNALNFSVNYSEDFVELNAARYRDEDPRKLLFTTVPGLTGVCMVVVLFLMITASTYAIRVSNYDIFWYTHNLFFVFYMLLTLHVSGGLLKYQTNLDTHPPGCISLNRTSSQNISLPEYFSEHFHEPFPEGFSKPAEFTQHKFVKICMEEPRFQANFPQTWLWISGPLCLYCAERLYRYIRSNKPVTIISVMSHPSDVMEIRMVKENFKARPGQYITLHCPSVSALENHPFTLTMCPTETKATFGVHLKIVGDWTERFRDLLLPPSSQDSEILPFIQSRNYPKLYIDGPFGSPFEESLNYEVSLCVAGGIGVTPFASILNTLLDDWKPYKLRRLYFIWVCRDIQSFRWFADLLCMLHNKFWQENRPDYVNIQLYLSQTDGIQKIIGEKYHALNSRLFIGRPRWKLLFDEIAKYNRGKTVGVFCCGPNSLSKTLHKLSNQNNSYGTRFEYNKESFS

[20] = target: NADPH oxidase 5 (Homo sapiens) (UniProt Q96PH1); test: compounds shifting NOX5 Amplex Red fluorescence – cell-based, HEK293-NOX5, NOX inhibitor project, primary screen (AID 1161); details: HEK293-NOX5, ionomycin, 45 min, higher = more signal
Sequence of NADPH oxidase 5 (Homo sapiens) (Q96PH1 whole entry, looked up): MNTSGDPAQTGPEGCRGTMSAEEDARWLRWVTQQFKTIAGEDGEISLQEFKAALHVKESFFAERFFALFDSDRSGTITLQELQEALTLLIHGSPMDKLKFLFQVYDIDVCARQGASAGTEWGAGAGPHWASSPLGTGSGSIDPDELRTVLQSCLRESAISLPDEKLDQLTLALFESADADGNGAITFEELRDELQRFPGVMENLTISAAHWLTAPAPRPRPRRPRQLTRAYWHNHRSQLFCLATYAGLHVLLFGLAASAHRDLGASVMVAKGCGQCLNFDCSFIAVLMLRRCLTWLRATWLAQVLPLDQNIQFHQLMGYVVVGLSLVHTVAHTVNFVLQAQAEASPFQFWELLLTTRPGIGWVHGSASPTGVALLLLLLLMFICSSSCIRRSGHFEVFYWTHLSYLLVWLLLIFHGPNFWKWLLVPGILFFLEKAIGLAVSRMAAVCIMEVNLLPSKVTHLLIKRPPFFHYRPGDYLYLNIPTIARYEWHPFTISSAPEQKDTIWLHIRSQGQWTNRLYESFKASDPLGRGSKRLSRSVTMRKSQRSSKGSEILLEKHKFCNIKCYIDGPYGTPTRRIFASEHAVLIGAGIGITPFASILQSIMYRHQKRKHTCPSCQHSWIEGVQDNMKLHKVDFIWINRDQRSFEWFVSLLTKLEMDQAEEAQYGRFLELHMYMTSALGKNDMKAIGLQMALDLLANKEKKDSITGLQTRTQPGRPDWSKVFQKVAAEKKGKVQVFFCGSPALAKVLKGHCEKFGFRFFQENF

SMILES | composite z-score [1] | z-score [2] | z-score [3] | z-score [4] | z-score [5] | composite z-score [6] | composite z-score [7] | composite z-score [8] | composite z-score [9] | composite z-score [10] | z-score [11] | composite z-score [12] | z-score [13] | z-score [14] | z-score [15] | z-score [16] | z-score [17] | z-score [18] | z-score [19] | z-score [20]
C=C(CCCC)/C(=C/C[C@@H](OC(=O)c1ccncc1)c1ccc(OCCO)cc1)c1cc(C(=O)OC)ccc1OC | -0.109 | -1.43 (inactive) | -0.0194 (inactive) | 2.32 (inactive) | 1.99 (inactive) | 0.378 | -0.128 | 0.0383 | 0.111 | 1.41 | 0.4 (inactive) | -0.0984 | 17.3 (active) | 3.18 (inactive) | 1.85 (inactive) | 0.969 (inactive) | 0.377 | -1.61 (inactive) | -0.665 (inactive) | -1.9
CCOC(=O)C[C@H]1[C@H](OC(=O)c2ccc(C(=O)c3ccccc3)cc2)[C@@H](NC(=O)c2ccccc2)c2cc(OCCCO)ccc2N1C(=O)Cc1ccc(OC)cc1 | 0.285 | 0.0963 (inactive) | -0.0343 (inactive) | 2.75 (inactive) | 0.0836 (inactive) | 0.101 | -0.0413 | -0.0962 | 0.322 | -0.0887 | -0.126 (inactive) | -0.185 | 3.37 (inactive) | 0.656 (inactive) | -0.391 (inactive) | 0.259 (inactive) | -0.0114 | 0.924 (inactive) | 0.983 (inactive) | 1.45
CCC[C@@H]1C[C@@]1(CCC)[C@@H](NC(=O)c1ccccc1)c1cccc(Cl)c1 | 2.05 | -0.246 (inactive) | 0.0208 (inactive) | 0.776 (inactive) | 0.485 (inactive) | 2.17 | 1.32 | 0.0875 | 0.512 | -1.33 | -1 (inactive) | 2.15 | 0.534 (inactive) | 0.364 (inactive) | 0.277 (inactive) | 0.839 (inactive) | -0.841 | 0.46 (inactive) | -0.107 (inactive) | 0.328
COc1cc(COC(C)=O)ccc1OC(C)=O | 1.27 | -1.68 (inactive) | -1.48 (inactive) | 1.42 (inactive) | 68.7 (active) | -0.114 | 0.257 | 0.343 | 0.141 | 0.857 | 3.19 (inactive) | 0.383 | -1.49 (inactive) | -0.983 (inactive) | -1.76 (inactive) | -2.3 (inactive) | 1.29 | -4.55 (inactive) | -0.433 (inactive) | -0.154
CCOC(=O)C[C@H]1[C@H](OC(=O)c2ccc(C(=O)c3ccccc3)cc2)[C@@H](NC(=O)c2ccc3ccccc3c2)c2cc(OCCCO)ccc2N1C(=O)Cc1ccc(OC)cc1 | -0.354 | -0.132 (inactive) | -0.329 (inactive) | -0.635 (inactive) | -0.383 (inactive) | 0.271 | -0.102 | 1.08 | 0.16 | -0.006 | 0.739 (inactive) | 0.138 | 6.12 (inactive) | 0.448 (inactive) | 0.337 (inactive) | 0.184 (inactive) | 0.742 | -0.992 (inactive) | 0.557 (inactive) | 0.161
C#C[C@H](O[Si](C#Cc1ccc(Oc2ccccc2)cc1)(C(C)C)C(C)C)c1ccccc1 | 0.0942 | -0.868 (inactive) | -0.0203 (inactive) | 0.498 (inactive) | 1.7 (inactive) | 0.145 | -0.082 | 1.38 | 0.122 | 0.21 | -0.425 (inactive) | -0.104 | 0.353 (inactive) | 0.787 (inactive) | -2.03 (inactive) | -0.206 (inactive) | -0.305 | -1.03 (inactive) | -2.59 (inactive) | -3.04
C[C@@]1([C@@H](NC(=O)c2ccc(-c3ccccc3)cc2)c2ccc(Cl)cc2)C[C@H]1C1CCCCC1 | 0.271 | -1.18 (inactive) | -0.123 (inactive) | 0.972 (inactive) | 0.829 (inactive) | 1.35 | 0.289 | 0.564 | 0.0484 | -0.106 | -1.28 (inactive) | 0.284 | 15.8 (active) | 3.36 (inactive) | -0.0758 (inactive) | 1.11 (inactive) | -0.216 | -0.75 (inactive) | 0.205 (inactive) | 0.644
C=CCC(OC(C)=O)[C@@H]1[C@@H](N(Cc2ccc(-c3ccccc3)cc2)C(=O)c2ccc(-c3ccccc3)cc2)c2cc(OCCCO)ccc2N1C(=O)Cc1ccc2ccccc2c1 (stereo not given in full) | 0.102 | 0.315 (inactive) | -0.0138 (inactive) | 0.208 (inactive) | 0.411 (inactive) | 0.497 | 0.0051 | -0.395 | 0.42 | 0.523 | -0.706 (inactive) | 0.155 | 0.05 (inactive) | 0.129 (inactive) | -0.472 (inactive) | 0.408 (inactive) | -0.309 | 0.795 (inactive) | 1 (inactive) | 0.532

— PubChem BioAssay
